Compounds without any hit were thinned out: in the full panel of roughly 79,000, 15% have a hit. Values without a mark were called inactive. Calls of active or inactive are those of the source. No stated cut-off is given here; in the data, active means growth inhibition above about 70%; inactive means the rest.
Assays:
[1] = NCI Yeast Anticancer Drug Screen. Data for the rad50 strain (AID 155);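 further: 0% = growth of vehicle-only cultures of the same strain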; conditions: S. cerevisiae rad50 strain growth inhibition, active compounds read high
In short: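 Inhibition values express reduced yeast growth in compound-treated cultures relative to vehicle-treated controls.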

[2] = NCI Yeast Anticancer Drug Screen. Data for the mec2-1 strain (AID 157); conditions: S. cerevisiae mec2-1 strain, active compounds read high
In short: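 Growth inhibition is read against vehicle-treated controls after compound exposure of the mec2-1 yeast strain, which is defective in DNA damage repair or cell cycle control.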

[3] = NCI Yeast Anticancer Drug Screen. Data for the sgs1 mgt1 strain (AID 161);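 further: 0% = growth of cultures given vehicle only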; conditions: S. cerevisiae sgs1 mgt1 strain, active compounds read high
In short: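 Growth of a repair-deficient yeast mutant was monitored after compound treatment and expressed as inhibition relative to vehicle-treated cultures.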

[4] = NCI Yeast Anticancer Drug Screen. Data for the cln2 rad14 strain (AID 165);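 further: 0% = growth equal to vehicle treated cultures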; conditions: S. cerevisiae cln2 rad14 strain, active compounds read high
In short: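 Growth inhibition, relative to vehicle-treated controls, is the read-out. The test organism is a yeast strain with defined genetic alterations, cln2 rad14.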

[5] = NCI Yeast Anticancer Drug Screen. Data for the bub3 strain (AID 167); conditions: S. cerevisiae bub3 mutant strain, active compounds read high
In short: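 Steps: expose the mutant yeast strain to compound; grow alongside vehicle-treated cultures; measure growth; express inhibition against the vehicle cultures.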

[6] = NCI Yeast Anticancer Drug Screen. Data for the mlh1 rad18 strain (AID 175); conditions: S. cerevisiae mlh1 rad18 strain growth inhibition, active compounds read high
In short: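 Cells of a genetically altered yeast strain, deficient in DNA damage repair, were treated with compound. Their growth was then compared with that of vehicle-treated cultures to give inhibition.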

[7] = at 5.0 µM (retest, dose inferred, filed as 0.5)
[8] = at 50.0 µM (retest, dose inferred, filed as 5.0)

Compound	growth inhibition [1, 7]	growth inhibition [1, 8]	growth inhibition ([1]; at 50.0 µM)	growth inhibition [2, 7]	growth inhibition [2, 8]	growth inhibition ([2]; at 50.0 µM)	growth inhibition [3, 7]	growth inhibition [3, 8]	growth inhibition ([3]; at 50.0 µM)	growth inhibition [4, 7]	growth inhibition [4, 8]	growth inhibition ([4]; at 50.0 µM)	growth inhibition [5, 7]	growth inhibition [5, 8]	growth inhibition ([5]; at 50.0 µM)	growth inhibition [6, 7]	growth inhibition [6, 8]	growth inhibition ([6]; at 50.0 µM)
Nc1ccc2oc(=O)c3ccccc3c2c1	18%	94% (active)	85.3% (active)	7%	69%	36.6%	10%	85% (active)	48%	8%	30%	6.8%	-3%	74% (active)	33.1%	22%	94% (active)	86.8% (active)
COc1ccc(C(=O)C(Br)CS(=O)(=O)c2ccc(C)cc2)cc1 (stereo not given)	56%	99% (active)	99% (active)	36%	99% (active)	99.4% (active)	71% (active)	99% (active)	99.4% (active)	18%	98% (active)	97.8% (active)	47%	98% (active)	99.1% (active)	48%	98% (active)	99% (active)
O=C1c2ccc(O)cc2C(=O)c2c1ccc(O)c2O	28%	97% (active)	76% (active)	26%	95% (active)	67.3%	46%	96% (active)	83% (active)	9%	73% (active)	41.3%	37%	94% (active)	76.9% (active)	45%	97% (active)	77.4% (active)
CC1=C[P+](c2ccccc2)(c2ccccc2)C=C(c2ccccc2)O1	51%	94% (active)	84.5% (active)	24%	98% (active)	88.1% (active)	25%	94% (active)	87.4% (active)	42%	89% (active)	84.8% (active)	64%	97% (active)	90.4% (active)	34%	93% (active)	89% (active)
Cc1ccc(/C=C2\CCC/C(=C\c3ccc(O)c(CN4CCCCC4)c3)C2=O)cc1	16%	22%	6.8%	4%	15%	-15.2%	0%	25%	70.9% (active)	7%	27%	42.1%	-34%	28%	66.5%	9%	18%	84% (active)
CCOC(=O)Nc1nc2ccc(SC#N)cc2s1	8%	85% (active)	92.9% (active)	1%	81% (active)	64.8%	9%	96% (active)	79.8% (active)	6%	88% (active)	57.5%	23%	93% (active)	88.2% (active)	9%	94% (active)	50.5%
CC(C)(C)C1CCC2c3c([nH]c4ccccc34)C3C(=O)N(c4ccc(C(=O)O)cc4)C(=O)C3C2C1 (stereo not given)	98% (active)	98% (active)	96.3% (active)	99% (active)	99% (active)	99.2% (active)	99% (active)	99% (active)	98.5% (active)	89% (active)	98% (active)	99.4% (active)	74% (active)	99% (active)	99.3% (active)	97% (active)	99% (active)	98.8% (active)
CC(C)(C)N1OC2(c3ccccc3)OC3N(C(C)(C)C)OC4(c5ccccc5)OC1C2(c1ccccc1)C34c1ccccc1 (stereo not given)	-4%	99% (active)	93.7% (active)	-2%	100% (active)	97.9% (active)	-5%	99% (active)	72% (active)	4%	99% (active)	98% (active)	1%	99% (active)	99.2% (active)	0%	99% (active)	96% (active)
O=P1(N2CCCCC2)N(Cc2ccc(Cl)cc2)CCCN1Cc1ccc(Cl)cc1	59%	96% (active)	82% (active)	65%	97% (active)	51.5%	11%	97% (active)	29.1%	31%	96% (active)	63.2%	49%	96% (active)	6.75%	69%	90% (active)	76.8% (active)
c1nc2nc(N3CCOCC3)nc(N3CCCCC3)c2[nH]1	-22%	-14%	-1.35%	-18%	-18%	3.25%	2%	2%	2.45%	-2%	0%	6.7%	-1%	-9%	-43.2%	-19%	10%	-0.15%
